This is part of a sample that, as a whole, favours compounds with a hit. Of some 83,000 tested, about 20% had one in any assay.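 Method: cells in 96-well plates; compound added at one concentration; 48 h incubation; percent growth measured; values under 10 scored active.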 A number with no mark means an inactive call. Active and inactive are the calls of the source.

In PubChem BioAssay (NCI) one finds growth data, which are given here for eight compounds.

Among the test systems are NCI-H23 lung; NCI-H226 lung; NCI-H322M lung; HOP-62 NSCLC; NCI-H460 lung; A549/ATCC NSCLC; 786-0 renal; COLO 205 colon; DU-145 prostate; K-562 leukemia; MALME-3M melanoma; MDA-MB-231 breast; RXF 393 renal; SF-268 CNS; SF-295 CNS; SF-539 CNS; UACC-257 melanoma; M14 melanoma.
Assay in all cases: NCI-60 one-dose screen, 48 h (100 = growth as untreated, 0 = no growth, -100 = all killed)
Holding throughout (settings): 10 µM unless noted

With `O=C(Nc1ccc(-n2cc(-c3ccncc3)c(-c3ccc(Cl)c(O)c3)n2)cc1)Nc1cc(C(F)(F)F)cc(C(F)(F)F)c1`, the growth with NCI-H23 lung was 15.4%; with NCI-H226 lung it was 42%; in the experiment on NCI-H322M lung it was 41.9%; in the experiment on HOP-62 NSCLC it was 14%; in the experiment on NCI-H460 lung it was 5.79% (active); with A549/ATCC NSCLC, 17.6%. Moreover, the growth with 786-0 renal is -60.1% (active); in the experiment on COLO 205 colon, -55.2% (active); in the experiment with DU-145 prostate, 36.4%; with K-562 leukemia, 17.6%; with MALME-3M melanoma it was 12%; in the experiment with MDA-MB-231 breast, 21.5%. In addition, the growth in the experiment on RXF 393 renal was -11.2% (active); in the experiment with SF-268 CNS, 25.9%; with SF-295 CNS, -5.6% (active); with SF-539 CNS, 30.3%; in the experiment with UACC-257 melanoma it was 8.73% (active); with M14 melanoma, 6.9% (active).
As for `O=C(CCl)NC1c2ccccc2Oc2ccccc21`, the growth with NCI-H23 lung was 70.4%; in the experiment on NCI-H226 lung it was 98.1%; in the experiment on NCI-H322M lung, 97.9%; in the experiment on HOP-62 NSCLC, 75.5%; in the experiment on NCI-H460 lung, 64.8%; in the experiment with A549/ATCC NSCLC, 71.7%. The growth was 77.2% in the experiment on 786-0 renal; 103% with COLO 205 colon; 65.5% in the experiment with DU-145 prostate; 45.6% in the experiment with K-562 leukemia; 74.1% in the experiment with MALME-3M melanoma; 60.7% in the experiment on MDA-MB-231 breast. Further, the growth in the experiment on RXF 393 renal is 80.1%; with SF-268 CNS, 64.4%; in the experiment with SF-295 CNS it was 81.2%; with SF-539 CNS, 82.4%; with UACC-257 melanoma, 63.6%; with M14 melanoma it was 77.8%.
As to `COc1cc(-c2nn(-c3ccc(NC(=O)c4cc(Cl)cc(Cl)c4)cc3)cc2-c2ccncc2)ccc1Cl`, the growth with NCI-H23 lung is 88%; in the experiment with NCI-H226 lung, 107%; in the experiment with NCI-H322M lung, 104%; with HOP-62 NSCLC, 56.9%; in the experiment on NCI-H460 lung it was 54.8%; in the experiment on A549/ATCC NSCLC, 73%. The growth was 16.7% with 786-0 renal; 101% with COLO 205 colon; 96.9% in the experiment with DU-145 prostate; 23.4% with K-562 leukemia; 104% in the experiment on MALME-3M melanoma; 80.9% with MDA-MB-231 breast. Moreover, the growth with RXF 393 renal is -17.1% (active); with SF-268 CNS, 76.9%; in the experiment with SF-295 CNS, -1.01% (active); in the experiment on SF-539 CNS, 60.2%; with UACC-257 melanoma, 102%; with M14 melanoma it was 62.9%.
In the case of `COC(=O)C(N)CC(C)C` (centres undefined), the growth in the experiment with NCI-H23 lung is 107%; with NCI-H226 lung, 97.1%; in the experiment with NCI-H322M lung, 106%; with HOP-62 NSCLC, 110%; in the experiment on NCI-H460 lung, 108%; in the experiment with A549/ATCC NSCLC, 103%. In addition, the growth is 96.7% in the experiment on 786-0 renal; 114% in the experiment with COLO 205 colon; 101% in the experiment on DU-145 prostate; 88.8% in the experiment on K-562 leukemia; 95.2% in the experiment on MALME-3M melanoma; -50.4% (active) in the experiment with MDA-MB-231 breast. In addition, the growth with RXF 393 renal was 98.2%; in the experiment on SF-268 CNS it was 96.8%; in the experiment on SF-295 CNS, 109%; with SF-539 CNS it was 112%; with UACC-257 melanoma, 102%; in the experiment with M14 melanoma, 92.6%.
As for `C=CC1CN2CCC1CC2C(O)c1ccnc2ccc(OC)cc12` (centres undefined), the growth with NCI-H23 lung was 98.3%; in the experiment with NCI-H226 lung it was 91.9%; in the experiment with NCI-H322M lung it was 94.4%; in the experiment with HOP-62 NSCLC, 79.8%; in the experiment with NCI-H460 lung, 98.5%; in the experiment on A549/ATCC NSCLC, 97.3%. In addition, the growth in the experiment with 786-0 renal was 92%; in the experiment on COLO 205 colon, 106%; with DU-145 prostate, 127%; in the experiment with K-562 leukemia, 106%; in the experiment with MALME-3M melanoma, 95.6%; with MDA-MB-231 breast, 96.7%. For the same compound, the growth in the experiment on RXF 393 renal is 97%; in the experiment with SF-268 CNS it was 103%; in the experiment on SF-295 CNS, 91.6%; in the experiment with SF-539 CNS it was 98.3%; in the experiment on UACC-257 melanoma, 106%; in the experiment on M14 melanoma, 98.9%.
As for `COc1ccc2cn3c4ccc(O)cc4[nH]c(=O)c3c2c1`, the growth was 25.3% in the experiment with NCI-H23 lung; 54.7% with NCI-H226 lung; 41% in the experiment on NCI-H322M lung; 25.8% in the experiment on HOP-62 NSCLC; -48.7% (active) with NCI-H460 lung; 19.3% in the experiment with A549/ATCC NSCLC. The growth is 24.1% with 786-0 renal; -7.26% (active) in the experiment on COLO 205 colon; 11.5% in the experiment with DU-145 prostate; 13.2% in the experiment with K-562 leukemia; 41.2% with MALME-3M melanoma; 23.2% in the experiment with MDA-MB-231 breast. Moreover, the growth was 2.52% (active) with RXF 393 renal; 21% with SF-268 CNS; 0.201% (active) in the experiment on SF-295 CNS; -9.1% (active) in the experiment on SF-539 CNS; 50.1% in the experiment with UACC-257 melanoma; -2.73% (active) in the experiment with M14 melanoma.
Take `CCCCCCCCCCCCOC(=N)N(C)C`: the growth in the experiment on NCI-H23 lung is 107%; in the experiment on NCI-H226 lung, 96.2%; in the experiment on NCI-H322M lung, 95%; in the experiment on HOP-62 NSCLC, 97%; in the experiment with NCI-H460 lung, 99.8%; in the experiment on A549/ATCC NSCLC, 91.7%. In addition, the growth with 786-0 renal was 96.8%; in the experiment on COLO 205 colon, 100%; in the experiment with DU-145 prostate, 112%; with K-562 leukemia, 96.3%; in the experiment with MALME-3M melanoma it was 88.9%; with MDA-MB-231 breast, 104%. For the same compound, the growth in the experiment with RXF 393 renal was 112%; with SF-268 CNS, 101%; with SF-295 CNS, 98.4%; in the experiment on SF-539 CNS it was 99.4%; in the experiment with UACC-257 melanoma it was 92.2%; in the experiment on M14 melanoma, 106%.
Take `O=C(CCl)c1ccc2c(c1)CCCC2`: the growth was 105% in the experiment with NCI-H23 lung; 108% in the experiment on NCI-H226 lung; 94.3% in the experiment on NCI-H322M lung; 107% in the experiment on HOP-62 NSCLC; 107% with NCI-H460 lung; 101% in the experiment on A549/ATCC NSCLC. The growth in the experiment with 786-0 renal was 90.6%; with COLO 205 colon, 113%; in the experiment on DU-145 prostate, 110%; in the experiment on K-562 leukemia, 72.1%; in the experiment with MALME-3M melanoma it was 80.8%; in the experiment with MDA-MB-231 breast it was 103%. Also, the growth in the experiment with RXF 393 renal was 99%; in the experiment on SF-268 CNS it was 104%; in the experiment on SF-295 CNS, 70.2%; with SF-539 CNS, 90.8%; with UACC-257 melanoma it was 98.1%; with M14 melanoma, 95.5%.
